Gal4-VP16 FLuc: VP16 counterscreen qHTS for inhibitors of ROR gamma transcriptional activity. hit rate 3.5% among 310,000. Potency, µM (doses to about 53.6 µM), without a hit: at the top dose activity, negative = inhibition, actives largely listed as inhibitors. Drosophila S2 Gal4-VP16 UAS-luciferase, luminescence, 20 h;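 note: Gal4-VP16 expression switched on by copper sulfate through the metallothionein promoter; nearly all actives have a fitted effect of over 50% in size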
KinaseGlo FLuc: Counterscreen for Luciferase (Kinase-Glo TM) Inhibition; Potency, µM (series often up to 38.3 µM), without a hit: at the highest dose activity change, negative = inhibition, usual class: inhibitors; hit rate 0.28% among 200,000; Kinase-Glo luciferase, ATP luminescence, 8 min; note: nearly all actives have a fitted effect of over 60% in size
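Compounds were added to a substrate mix at pH 7.2 (50 mM imidazole, 10 uM ATP, within the enzyme's linear range), followed by Kinase-Glo detection reagent; luminescence was measured after 8 minutes at ambient temperature.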
RORgamma inh: qHTS for inhibitors of ROR gamma transcriptional activity; Nuclear receptor ROR-gamma (Mus musculus), P51450; Drosophila S2 Gal4-RORgamma UAS-luciferase reporter, 20 h; Potency, µM (series often up to 53.6 µM), inactives show at the top dose activity change, negative = inhibition, actives largely listed as inhibitors; hit rate 5.4% among 310,000; note: nearly all actives have a fitted effect of over 60% in size
Target sequence (P51450 whole entry, looked up, the tested form may be a part): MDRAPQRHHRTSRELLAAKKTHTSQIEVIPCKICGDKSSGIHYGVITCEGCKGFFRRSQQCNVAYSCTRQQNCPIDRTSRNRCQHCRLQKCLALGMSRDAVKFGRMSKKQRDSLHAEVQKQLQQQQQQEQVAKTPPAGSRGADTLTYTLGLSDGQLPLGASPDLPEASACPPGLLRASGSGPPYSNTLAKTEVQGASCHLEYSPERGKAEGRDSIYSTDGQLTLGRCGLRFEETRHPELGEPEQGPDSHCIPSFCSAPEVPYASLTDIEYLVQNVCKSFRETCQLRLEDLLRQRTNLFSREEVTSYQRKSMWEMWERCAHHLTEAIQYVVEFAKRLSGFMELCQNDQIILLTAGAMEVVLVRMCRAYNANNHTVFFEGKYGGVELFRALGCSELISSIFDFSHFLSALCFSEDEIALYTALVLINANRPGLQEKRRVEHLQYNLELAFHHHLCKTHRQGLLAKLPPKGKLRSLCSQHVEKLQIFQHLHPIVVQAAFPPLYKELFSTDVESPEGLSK
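Schneider cells (Drosophila), stable Gal4 DBD–ROR gamma + UAS-luc; 1 hr cmpd preincubation; Cu2+ induction 700 uM final; 20 hr ambient; luminescence.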
* = called active by the depositor; ? = inconclusive; · = no result given; [ ] = dose if it differs, or a comment. Sampled rows, rich in hits. Any-hit rate of the full collection: about 6.4%. Calls come from the whole dose curve; as a rule, active = well fitted curve in the direction sought with a large enough effect; inconclusive = small, poorly fitted or top-dose-only effect, or another doubt; inactive = no such curve, though single readings can be large; an effect the other way counts as inactive or inconclusive. % is set by controls: 0 for no effect and ±100 for the full control effect; potency is the fitted concentration of half-maximal effect.

SMILES	Gal4-VP16 FLuc	KinaseGlo FLuc	RORgamma inh
O=C1c2ccccc2-c2nnc(-c3ccccc3)cc21	11.2µM*	7.94µM*	8.91µM*
CC1(C)CC(=O)N(c2cccc(C(F)(F)F)c2)C(=O)C1	-4.9%	·	-7.2%
CNC(=S)N(CCCn1ccnc1)Cc1c(F)cccc1Cl	-2.8%	·	-16.7%
Cc1ccc(-n2[nH]c(=O)c(-c3ccccn3)c2C)cc1	2.82µM*	-22.6%	1.26µM*
O=c1[nH]c(Cc2ccccn2)nc2scc(-c3ccccc3Cl)c12	11.2µM*	2.2%	6.31µM*
Cc1noc(C)c1-c1nc(NCc2cccs2)c2ccccc2n1	-10.5%	·	-27.2%
Cc1cc2c([nH]c3ccccc32)c(C)n1	-16.0%	·	1µM*
C=CCNC(=O)CSCc1ccc(Br)cc1	-9.9%	-0.2%	36.5%
Cc1nnc(NC(=O)CSc2ncc(-c3ccccc3)[nH]2)s1	10.4%	·	9.2%
COc1ccc2nc(-n3c(C)ccc3C)sc2c1	1.7%	1.0%	9.4%
COc1ccc(NC(=O)C2CC(=O)N/C(=N/NC(=O)c3ccc(Cl)cc3)S2)cc1 (centres undefined)	-26.5%	·	1.26µM*
S=c1[nH]c(-c2ccccc2)cn1/N=C/c1ccccc1Br	?	1.1%	1µM*
CC(C)n1c(SCC(=O)N2CCN(C)CC2)nc2c1c(=O)n(C)c(=O)n2C	8.8%	·	6.3%
OCc1ccccc1N=c1ssnc1Cl	-5.4%	-4.2%	0.4%
COc1ccccc1-n1cnnc1SCC(=O)Nc1cccc(S(N)(=O)=O)c1	-1.9%	·	7.8%
O=C(Nc1nnc(C2=COCCO2)o1)c1cccc([N+](=O)[O-])c1	3.98µM*	·	1µM*
CNC(=S)N/N=C/c1c2ccccc2c(Cl)c2ccccc12	5.01µM*	·	4.47µM*
COc1cccc(Nc2ncc3ncc(=O)n(C)c3n2)c1	-15.5%	·	?
CC(C)NC(=O)CCCN1C(=O)c2ccccc2Sc2ncccc21	3.2%	·	0.0%
C(=N\Nc1nncc2ccccc12)/c1ccccc1	-3.3%	·	-26.0%
COC(=O)C1=C(C)N(CC2CC2)C(=O)N[C@H]1CCc1ccccc1	-9.6%	0.5%	-12.3%
Cc1cc(OC(=O)C(c2ccccc2)c2ccccc2)c([N+](=O)[O-])c(=O)[nH]1	4.3%	-2.6%	-8.7%
O=C(NC1CCN(C(=O)Nc2cccc(Cl)c2)CC1)C1CCCCC1	4.5%	·	-9.4%
Cc1cccc(C)c1N1CCN(CCn2c(=S)[nH]c3ccccc3c2=O)CC1	?	·	10µM*
O=C1NC(c2ccccc2)=C(c2nc3ccccc3s2)C(c2ccccc2)N1 (centres undefined)	-16.2%	-1.1%	?
SMILES	Gal4-VP16 FLuc	KinaseGlo FLuc	RORgamma inh
CN1C(=O)CC(NNC(=O)c2ccccc2)C1=O (centres undefined)	-3.5%	-1.6%	-1.3%
COc1cccc(C(=O)N2CCN(C(=O)c3cccc4ccccc34)CC2)c1OC	0.9%	5.5%	5.8%
COc1ccccc1-c1c(C)nn2c(N3CCCCCC3)cc(C)nc12	20µM*	2.3%	15.8µM*
CSc1ccccc1NC(=O)CN(C)CC(=O)Nc1ccc(Cl)cc1F	?	2.0%	11.2µM*
CN(C)S(=O)(=O)c1cccc(C(=O)NCC(C)(C)CNC(=O)c2cccc(S(=O)(=O)N(C)C)c2)c1	0.0%	·	0.0%
C=CCN(CC=C)C(=O)COC(=O)c1ccc(Sc2ncn[nH]2)c([N+](=O)[O-])c1	5.6%	-0.5%	16.7%
CC(=O)Nc1ccccc1NC(=O)C/C(C)=N/NC(=O)c1ccccn1	4.8%	0.4%	-0.2%
CCOc1ccc(S(=O)(=O)NC(C)C)cc1C(N)=O	-15.6%[10 µM]	-2.2%	16.3%
Cc1cc2cc3c(=O)[nH]c(=O)[nH]c3nc2cc1C	-2.3%	-7.5%[7.66 µM]	-8.5%
CCOc1ccc(Br)cc1/C=N/O	-1.2%	10.4%	7.9%
O=S(=O)(c1ccccc1)c1ncc(C(F)(F)F)cc1Cl	15.8µM*	6.4%	8.91µM*
CCOC(=O)C1(Cc2cccc(Cl)c2)CCCN(C(=O)CCSC)C1 (centres undefined)	0.5%	·	-1.3%
Fc1ccc(C(Nc2ccccn2)c2c[nH]c3ccccc23)cc1 (centres undefined)	-4.1%	-3.1%	-1.5%
COc1ccc(-c2csc3nc(-c4ccccc4OC)oc(=O)c23)cc1	-19.1%	-0.4%	11.2µM*
O=C(Nc1cc(F)ccc1F)N1CCN(c2ccnc3cc(Cl)ccc23)CC1	12.6µM*	·	53.0%
Cc1cc(C)n(-c2nnc(NC34CC5CC(CC(C5)C3)C4)nn2)n1	?	-1.7%	?
CC1(C)CC(CC(=O)NNc2nc(-c3ccccc3)cs2)C(=O)O1 (centres undefined)	-2.0%	-3.9%	-0.9%
COC(=O)Cc1[nH]n(-c2nc3ccccc3s2)c(=O)c1C(C)=O	-20.5%	?	?
CCC(Sc1nc2ccccc2s1)C(=O)Nc1nnc(C)s1 (centres undefined)	1.2%	0.2%	?
Cc1nnsc1C(=O)N/N=C/c1ccc(OC(F)(F)F)cc1	27.0%	1.6%	-14.8%
Clc1ccc(/C=N/Nc2nnc(Cl)c3ccccc23)cc1	-24.7%	-18.9%	?
Cc1cc(N/N=C/c2ccccc2Br)nc2ccccc12	15.8µM*	5.1%	0.562µM*
Cn1cc([N+](=O)[O-])c(C(=O)N2CCCCCC2)n1	-3.4%	·	0.4%
O=[N+]([O-])c1cccc(/C=C/c2ccncc2)c1	-15.4%	·	-9.7%
O=C(COC(=O)c1cccs1)NCC1CCCCC1	-2.4%	-3.2%	14.3%
SMILES	Gal4-VP16 FLuc	KinaseGlo FLuc	RORgamma inh
CC(/C=N/NC(=O)c1cccc([N+](=O)[O-])c1)=C\c1ccccc1	-10.8%	-12.0%	-25.6%
COc1ccc2ccc3c(c2c1)N=C[C@]1(O3)N(C)c2ccccc2C1(C)C	?	-1.8%	12.6µM*
COc1ccc(N(CC(=O)NCC2CCCO2)C(=O)CCC(=O)Nc2cc(C)on2)cc1OC (centres undefined)	0.5%	·	-32.8%
Cc1[nH]c2ccccc2c1/C=N/NC(=O)CNC(=O)Cc1ccccc1	5.4%	·	-26.0%
CCOC(=O)N1CCN(CCC(=O)Nc2cc(C)ccc2C)CC1	-3.1%	·	6.0%
CCc1ccc(OCC(=O)Nc2ccc(-c3cc4ccccc4oc3=O)c(OC)c2)cc1	-7.7%	1.9%	?
CN1/C(=C\C(=O)Nc2ccc(Br)cc2)C(C)(C)c2ccccc21	-17.9%	0.5%	8.3%
COc1cc2c3nnc(-c4ccc(F)cc4)c-3cn(Cc3cccc(C)c3)c2cc1OC	10µM*	1.9%	?
CCC(C)(C)NC(=O)CCn1c(-c2ccccc2)cc(C(C)=O)c1C	-15.9%	3.4%	-9.0%
CCn1cc(CCC(=O)NCCN2CCOCC2)c2ccccc21	-6.8%	·	0.4%
CN(C)c1ccc(CNC(=O)C2(C)C=CCN2C(=O)c2ccccc2)cc1 (centres undefined)	-9.2%	-5.8%	1.3%

Assay outcomes (PubChem BioAssay)
